# Source: PubChem BioAssay (The Scripps Research Institute Molecular Screening Center)
# This is a sample that favours compounds with a hit; in the whole collection about 3.2% have one here.
# rCAG RNA binder: molecules binding r(CAG) RNA repeats; AID 651821; inhibition, % at 3 µM; hit rate 1.3% among 370,000; r(CAG) RNA repeat, TO-PRO-1 dye displacement fluorescence;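 active = inhibition above the plate cutoff, the mean of all test compounds on that plate plus 3 SD, cut at about 35% in these data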;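 note: 0% = DMSO alone and 100% = 100 µM mitoxantrone as full dye displacement; higher means more dye released from RNA so lower well fluorescence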
# MsrA inhibitor: bovine MsrA inhibition; AID 651718; hit rate 0.75% among 360,000; purified bovine MsrA, absorbance read-out; inhibition, % at 15.5 µM; in the data active = inhibition above about 4.5%;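 note: 0% = vehicle wells with enzyme and 100% = reference inhibitor wells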
# MsrA act: activates bovine MsrA enzyme; purified bovine MsrA, absorbance read-out; activation, % at 10.6 µM; hit rate 0.3% among 360,000; AID 602163; in the data active = activation above about 7.5%;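 note: 0% = vehicle and 100% = reference activator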
# HGIII-sPLA2 inh: Blocks human group III sPLA2 activity; inhibition, % at 12.2 µM; hit rate 0.56% among 370,000; QFRET BODIPY PC-A2 liposome hydrolysis, fluorescence; Q9NZ20;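 active = inhibition above mean plus 3 SD of compounds lying within the high and low control bounds, cut at about 19% in these data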;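 note: 0% = median of test compound wells and 100% = no enzyme DMSO wells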
# Target sequence (Q9NZ20 whole entry, looked up): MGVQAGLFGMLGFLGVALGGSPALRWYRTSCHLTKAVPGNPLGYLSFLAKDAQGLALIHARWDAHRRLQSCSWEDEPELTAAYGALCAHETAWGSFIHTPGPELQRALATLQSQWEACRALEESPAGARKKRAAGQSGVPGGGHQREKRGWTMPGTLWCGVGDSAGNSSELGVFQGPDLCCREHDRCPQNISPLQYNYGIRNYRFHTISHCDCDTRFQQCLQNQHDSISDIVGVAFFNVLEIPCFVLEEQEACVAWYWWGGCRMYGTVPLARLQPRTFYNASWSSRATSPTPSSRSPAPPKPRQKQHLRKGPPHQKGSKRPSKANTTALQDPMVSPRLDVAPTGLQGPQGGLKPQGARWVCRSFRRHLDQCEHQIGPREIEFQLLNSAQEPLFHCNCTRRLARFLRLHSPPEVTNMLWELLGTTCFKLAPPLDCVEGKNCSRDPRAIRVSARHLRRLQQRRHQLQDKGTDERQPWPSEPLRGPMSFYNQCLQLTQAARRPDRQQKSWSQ
# PG9 Ab binder: binds the HIV-1 gp120 antibody PG9; TR-FRET gp120-PG9 antibody binding; inhibition, % at 6.7 µM; hit rate 0.43% among 360,000; AID 624416; in the data active = inhibition above about 8.5%
# sPLA2 confirm: human GIII-sPLA2 inhibition, confirmation; recombinant hGIII-sPLA2, BODIPY PC-A2 QFRET fluorescence; shares compounds with HGIII-sPLA2 inh; inhibition, % at 12.2 µM; hit rate 34% among 2,000;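 active = mean inhibition across triplicates above the hit cutoff set in the earlier primary screen, cut at about 19% in these data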;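 note: 0% = enzyme with DMSO and 100% = DMSO wells lacking enzyme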
# 535nm interf: 535nm fluorescence interference, HGIII-sPLA2 counter-screen | shares compounds with HGIII-sPLA2 inh | BODIPY FL product fluorescence interference, QFRET | inhibition, % at 12.2 µM | hit rate 8.5% among 2,000 | AID 743282;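 active = average inhibition above the solvent-only control mean plus 3 SD, cut at about 6% in these data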;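 note: 0% = DMSO with substrate plus product and 100% = DMSO with substrate alone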
# BODIPY interf DR: interferes with 535nm fluorescence in dose response counter-screen; shares compounds with HGIII-sPLA2 inh; BODIPY FL product fluorescence interference, cell-free; IC50, µM; 240 tested, under 10 active; AID 743455;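 active = IC50 at or below 10 µM; inactive = IC50 above 10 µM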
# * hit, by the source's call; · = no result shown.
SMILES,rCAG RNA binder,MsrA inhibitor,MsrA act,HGIII-sPLA2 inh,PG9 Ab binder,sPLA2 confirm,535nm interf,others
Cc1cc2c(=Cc3ccc(N(C)C)cc3)c3ccccc3n2[n+]1C,9,1,4,18,-30,·,·,
O=C(Nc1ccccc1OC(F)F)c1oc2ccccc2c1COc1ccccc1,-2,1,-7,25*,-1,4,-13,
Cc1nc2ccccc2n1CSc1ccccc1,-5,0,-4,21*,0,2,-10,
CCOc1ccc(/C=N/Nc2cc(=O)n(C)c(=O)n2C)cc1,4,3,0,19*,-1,11,-1,
Cc1ccc(C=Nn2c(-c3n[nH]c4c3CCC4)n[nH]c2=S)o1,7,·,·,21*,·,16,-1,
CC(=O)Nc1ccc(/C(N=Nc2ccccc2)=N/N=C(N)N)cc1,8,0,0,4,-8,·,·,
O=C(O)c1ccc(NS(=O)(=O)c2cccc(C(=O)Nc3ccccc3[N+](=O)[O-])c2)cc1,7,1,-2,-1,-2,·,·,
Cc1cc(N2O[C@]34C=C[C@]25C[C@@H](O)CC[C@]5(C)C3CC[C@]2(C)[C@@H]([C@H](C)/C=C/[C@H](C)C(C)C)CC[C@H]24)no1 (stereo not given in full),4,0,-4,3,-1,·,·,
O=C(Nc1ccccn1)c1cccs1,-3,1,-9,3,1,·,·,
CCn1c(COc2ccc(C)cc2)nnc1SCc1cccc(C(F)(F)F)c1,-4,·,·,-9,·,·,·,
O=C(NC(=S)Nc1ccc(S(=O)(=O)N2CCCCC2)cc1)c1cccs1,2,1,-6,19*,-1,19*,-4,
Cc1ccccc1OCCCN1C(=O)C(=O)c2cccc(C)c21,2,-1,1,28*,-3,38*,-2,BODIPY interf DR=>122
COc1ccc(-n2cc(-c3ccccc3)[nH]c2=S)cc1,4,0,-6,19*,1,41*,2,BODIPY interf DR=>122
Cc1onc(-c2ccccc2)c1-c1n[nH]c(=S)n1-c1ccccc1Cl,10,0,4,19*,0,23*,-1,
O=C(CSc1nnc(-c2ccc(Cl)cc2)n1-c1ccccc1)Nc1ccc2c(c1)OCCO2,4,·,·,3,·,·,·,
O=C(Cn1sc2ccccc2c1=O)NC12CC3CC(CC(C3)C1)C2,·,·,-3,·,·,·,·,
Oc1c(C(Nc2nccs2)c2ccc(C(F)(F)F)cc2)ccc2cccnc12 (stereo not given),-4,0,-1,40*,1,23*,-1,
COc1cc(OC)cc(-c2sc3ccc(OC)cc3c2C#CC2(N)CCCCC2)c1,12,1,-1,1,-1,·,·,
N=C(N)SCc1ccccc1Cl,-2,0,-1,34*,0,11,-6,
COc1ccc(Cl)cc1NC(=O)NCC1CCN(Cc2cc(C)ccc2C)CC1,-1,0,0,-6,-1,·,·,
O=C1NN(c2cccc(Br)c2)C(=O)/C1=C/c1ccc(-c2cc([N+](=O)[O-])ccc2O)o1,·,·,-1,·,·,·,·,
Cc1ccc(C)n1NC(=O)c1ccccc1[N+](=O)[O-],16,0,-4,-15,-2,·,·,
C[C@@H]1CN([C@H](C)CO)C(=O)CCCn2nncc2CO[C@@H]1CN(C)C(=O)c1ccccc1,2,0,-1,21*,1,-1,-5,
C=CCN1[C@@H](C)COc2cc(N3CCCC3)ccc2S1(=O)=O,-1,·,·,1,·,·,·,
COCCCNC(=S)NNC(=S)NCCCOC,-1,0,-2,22*,0,5,-6,
COC(=O)c1cccc(/C=N/NC(N)=S)c1O,2,4,-5,21*,-1,20*,-1,
O=S(=O)(NNc1ncc(C(F)(F)F)cc1Cl)c1ccc(F)cc1F,3,1,2,27*,-2,30*,29*,
COc1ccc2c(c(-c3ccccc3)cn2C)c1-c1ccccc1,1,·,·,10,·,·,·,
COc1cc(OC)c(OC)cc1/C=C/c1cc(C(F)(F)F)[nH]c(=O)n1,1,0,-3,-4,-12,·,·,
